# Reference: PubChem BioAssay
# “And” between values parts separate entries of the source, which are not always exact repeats. Equal entries are not always repeated. A number with no mark means an inactive call. No rule for the calls is given here.
# Molecular target: L-lactate dehydrogenase (Plasmodium falciparum (isolate CDC / Honduras)) (UniProt Q27743)
# Assay: PfLDH activity inhibition – cell lysate, 3D7 strain, counter-screen for P. falciparum growth inhibition project (AID 2304);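 also: 0% = vehicle and 100% = reference inhibitor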
# Settings: P. falciparum 3D7 crude extract, LDH APAD/NBT absorbance; at 2 µM; stronger effect = higher value
# Chain of L-lactate dehydrogenase (Plasmodium falciparum (isolate CDC / Honduras)) (Q27743 whole entry, looked up): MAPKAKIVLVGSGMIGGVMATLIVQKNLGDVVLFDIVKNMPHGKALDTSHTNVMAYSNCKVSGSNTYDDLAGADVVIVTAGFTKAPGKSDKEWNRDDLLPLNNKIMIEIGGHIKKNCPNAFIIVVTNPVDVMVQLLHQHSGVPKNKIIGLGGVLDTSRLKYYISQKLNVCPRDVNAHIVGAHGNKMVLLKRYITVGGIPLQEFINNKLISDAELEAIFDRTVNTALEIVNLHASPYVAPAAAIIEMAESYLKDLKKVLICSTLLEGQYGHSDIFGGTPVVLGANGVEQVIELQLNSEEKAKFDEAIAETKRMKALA
row,SMILES,inhibition
1,CCCCC/C=C/C(=O)NC1CCC(CN2CCC(c3c[nH]c4ccccc34)CC2)CC1 (configuration not stated),-1%
2,COc1ccc(O)c(CN2CCN(c3cc(C)ccc3C)CC2)c1,2%
3,CC[C@H]1CN2CC[C@H]1C[C@@H]2[C@@H](O)c1cc(Cl)nc2ccc(OC)cc12,-2%
4,CC(Cc1ccc(Sc2ccccc2)cc1)NCC(O)c1cccc(C(F)(F)F)c1 (configuration not stated),2%
5,CC(C)CCNC(=O)c1cc(C(=O)c2cc(F)ccc2O)cn(CCC(C)C)c1=O,-1%
6,O=C(/C=C/c1ccc(Cl)c(Cl)c1)N1CCC(CN2CCC(c3c[nH]c4ccc(O)cc34)CC2)CC1,-7%
7,Oc1ccc2[nH]cc(C3=CCN(CCc4ccccc4)CC3)c2c1,3%
8,C/C=C1\CN2CC[C@H]1C[C@H]2[C@H](O)c1ccnc2ccc(O)cc12,-3%
9,CC[C@H]1CN2CC[C@@H]1C[C@H]2[C@H](O)c1cc(N2CCC(N3CCCCC3)CC2)nc2ccc(OC)cc12,3%
10,S=C(NCC1CCCCC1)NC1CCC(CN2CCC(c3c[nH]c4ccccc34)CC2)CC1 (configuration not stated),6%
11,COc1cc(C=CC(=O)N2CCC(CN3CCC(c4c[nH]c5ccccc45)CC3)CC2)ccc1O,-3%
12,CCOc1ccc2nccc([C@@H](O)[C@@H]3C[C@@H]4CCN3C[C@@H]4CC)c2c1,2% and -2%
13,CC1(CCCCN2CC=C(c3c[nH]c4ccccc34)CC2)C(=O)Nc2ccccc21 (configuration not stated),4%
14,CN1CC=C(c2c[nH]c3ccc(OC(=O)c4ccccc4)cc23)C1,1%
15,Cc1[nH]c2c(C)cc(NS(C)(=O)=O)cc2c1C1CCN(CC2CCN(C(=O)/C=C/c3ccc(Cl)c(Cl)c3)CC2)CC1,1%
16,COC(=O)c1ccc(CC(C)NCC(O)c2cccc(Cl)c2Cl)cc1 (configuration not stated),-6%
17,Oc1ccc(CN2CCN(CCOC(c3ccc(F)cc3)c3ccc(F)cc3)CC2)cc1Cl,-4%
18,COC(=O)c1ccc(CC(C)NCC(O)c2ccc(F)c(Cl)c2)cc1 (configuration not stated),-7%
19,O=C(C=Cc1ccccc1Br)NC1CCC(CN2CCC(c3c[nH]c4ccccc34)CC2)CC1 (configuration not stated),4%

row,SMILES,inhibition
1,CC[C@H]1CN2CC[C@H]1C[C@H]2[C@H](O)c1cc(Cl)nc2ccc(OC)cc12,2%
2,CC(=O)C1(c2ccccc2)CCN(CCC2(c3ccc(Cl)c(Cl)c3)CN(C(=O)Nc3cccc(C(F)(F)F)c3)CCO2)CC1 (configuration not stated),8%
3,Cc1[nH]c2ccccc2c1C1=CCN(CCCCC23CCCc4cccc(c42)NC3=O)CC1 (configuration not stated),-4%
4,Oc1ccc2[nH]cc(C3=CCN(Cc4ccccc4)CC3)c2c1,7%
5,CN1CC=C(c2c[nH]c3ccc(Sc4ccccc4)cc23)CC1,-2%
6,OC(CNC1CCCCCC1)c1ccc(Cl)c(Cl)c1 (configuration not stated),-3%
7,CC[C@H]1CN2CC[C@H]1C[C@H]2[C@H](O)c1cc(-c2cccc(F)c2)nc2ccc(OC)cc12,5%
8,COC(=O)c1ccc(CC(C)NCC(O)c2cccc(C(F)(F)F)c2)c(Cl)c1 (configuration not stated),1%
9,Cc1ccc(CC(C)NCC(O)c2cccc(Br)c2)cc1 (configuration not stated),3%
10,COc1ccc2[nH]cc(C3C[C@H]4CC[C@@H](C3)N4CCC3CCN(C(=O)/C=C/c4ccc(Cl)c(Cl)c4)CC3)c2c1 (some centres not stated),5%
11,CCOC(C(=O)OCC1CCCN1C(C)C)(c1ccccc1)c1ccccc1 (configuration not stated),-3%
12,CN(C)c1cccc(NC(=O)NC2N=C(c3ccccc3)c3ccccc3N(CC(=O)N(C)c3ccccc3)C2=O)c1 (configuration not stated),4%
13,CC(=O)Nc1ccc2[nH]cc(C3CCN(CC4CCC(NC(=O)/C=C/c5ccc(Cl)c(Cl)c5)CC4)CC3)c2c1 (configuration not stated),2% and 6%
14,O=C(Cc1cc(=O)oc2cc(O)ccc12)NC1CCC(CN2CCC(c3c[nH]c4ccccc34)CC2)CC1 (configuration not stated),-1%
15,COc1ccc(CN2CCN(CCOC(c3ccccc3)c3ccccc3)CC2)c(O)c1,0%
16,O=C(/C=C/c1c(Cl)cccc1Cl)NC1CCC(CN2[C@@H]3CC[C@H]2CC(c2c[nH]c4ccccc24)C3)CC1 (some centres not stated),-1%
17,N#Cc1ccc(N(CC(=O)NCCc2ccccc2)CC2CC2)c2ccccc12,-3%
18,CC(Cc1ccc(-c2nc3ccccc3[nH]2)cc1)NCC(O)c1cccc(C(F)(F)F)c1 (configuration not stated),4%
